Test results reported in PubChem BioAssay AID753 (Emory University Molecular Libraries Screening Center, 2007).
This is one part of the list. Results filed as inconclusive are left out. A number with no mark means an inactive call. The source made the active and inactive calls.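 Rule for the calls: active = percent of control activity at or below 60%; inconclusive = HPLC trace unusable from injection failure or solvent front hiding peaks; inactive = the rest, plus ubiquitin peak ratio over a set limit.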

Biological target: Ubiquitin carboxyl-terminal hydrolase BAP1 (Homo sapiens) (UniProt Q92560)
Assay: BAP1 deubiquitinase inhibitors, hit retest, confirmation, orthogonal assay, biochemical, Ub-ethyl ester substrate, HPLC readout (AID 753)
Settings: purified BAP1, Ub-ethyl ester hydrolysis; at 20 µM, stronger effect = lower value

Ubiquitin carboxyl-terminal hydrolase BAP1 (Homo sapiens), sequence (Q92560 whole entry, looked up): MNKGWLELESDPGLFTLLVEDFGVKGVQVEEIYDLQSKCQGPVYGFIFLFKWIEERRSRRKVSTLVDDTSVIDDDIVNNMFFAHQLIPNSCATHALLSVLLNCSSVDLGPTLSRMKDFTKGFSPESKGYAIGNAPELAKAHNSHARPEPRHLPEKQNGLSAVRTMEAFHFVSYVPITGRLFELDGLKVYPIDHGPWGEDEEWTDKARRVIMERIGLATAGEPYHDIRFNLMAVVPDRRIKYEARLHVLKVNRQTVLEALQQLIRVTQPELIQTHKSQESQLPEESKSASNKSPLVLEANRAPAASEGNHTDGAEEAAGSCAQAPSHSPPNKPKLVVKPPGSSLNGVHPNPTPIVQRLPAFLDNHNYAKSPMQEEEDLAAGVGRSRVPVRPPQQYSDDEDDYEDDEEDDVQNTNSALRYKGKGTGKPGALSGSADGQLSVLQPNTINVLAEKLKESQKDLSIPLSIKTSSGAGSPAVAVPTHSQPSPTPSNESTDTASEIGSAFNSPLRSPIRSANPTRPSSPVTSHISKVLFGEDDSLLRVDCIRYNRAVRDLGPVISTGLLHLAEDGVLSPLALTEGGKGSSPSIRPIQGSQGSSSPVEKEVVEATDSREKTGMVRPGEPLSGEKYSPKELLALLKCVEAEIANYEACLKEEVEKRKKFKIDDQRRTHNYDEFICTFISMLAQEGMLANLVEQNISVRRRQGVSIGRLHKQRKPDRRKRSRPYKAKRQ

**Q.** For `CCOc1ccc(CN(Cc2ccco2)C(c2cccs2)c2nnnn2C(C)(C)C)cc1` (configuration not stated), which outcome is on record?
**A.** inactive

**Q.** `N#Cc1c(/N=C/N2CCCC2)oc(-c2ccccc2)c1-c1ccccc1` was tested. Which % of control activity did it give?
**A.** 111%

**Q.** How did the % of control activity turn out when `C=CCn1c2ccccc2c2nnc(SC(CC)C(=O)Nc3nc(C)c(C(=O)OCC)s3)nc21` (configuration not stated) was run?
**A.** 73.6%

**Q.** How did the % of control activity turn out when `Fc1ccc2nc(Nc3nc4c(s3)CCCC4)sc2c1` was run?
**A.** 142%

**Q.** `Fc1ccc(-c2ccc(-c3nn4c(-c5ccco5)nnc4s3)o2)cc1` was tested. Which % of control activity did it give?
**A.** 106%

**Q.** With `O=c1c2ccccc2nc(CSc2nnnn2-c2ccccc2)n1-c1ccccc1` as the molecule, how does the % of control activity read?
**A.** 83.3%

**Q.** For `CCC(c1nnnn1C1CCCC1)N(Cc1cccs1)Cc1cc2cccc(C)c2[nH]c1=O` (configuration not stated), which % of control activity is on record?
**A.** 99.7%
